Experimental data reported in PubChem BioAssay.
For part of these data: Potency and affinity values are given separately. Active and inactive are the calls of the source.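 Rule for the calls, unless noted: active = fitted half-maximal concentration within 10 nM to 100 µM, steepness 0.5 to 2, significant signal drop, low assay interference; inactive = the rest.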

How the values were obtained:
[1] = target: Cell division control protein 42 homolog (Homo sapiens) (UniProt P60953); assay: inhibition of fluorescent GTP binding to constitutively active Cdc42 – biochemical, multiplex bead flow cytometry, Bodipy-FL-GTP, dose response (AID 1333;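 active = fitted half-maximal concentration within the tested dose range, moderate curve steepness, a statistically real signal drop, and little compound fluorescence or tag-binding interference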)
Sequence of Cell division control protein 42 homolog (Homo sapiens) (P60953 whole entry, looked up): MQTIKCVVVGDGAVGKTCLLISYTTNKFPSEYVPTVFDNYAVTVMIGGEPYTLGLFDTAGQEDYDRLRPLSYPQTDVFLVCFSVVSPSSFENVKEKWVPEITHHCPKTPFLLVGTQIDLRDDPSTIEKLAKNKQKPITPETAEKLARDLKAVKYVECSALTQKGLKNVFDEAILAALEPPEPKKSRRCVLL

[2] = target: Cell division control protein 42 homolog (Homo sapiens) (UniProt P60953); assay: inhibition of fluorescent GTP binding to wildtype Cdc42 – biochemical, multiplex bead flow cytometry, Bodipy-FL-GTP, dose response (AID 1334;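 active = fitted half-maximal concentration within the tested range, moderate curve steepness, significant signal drop, and little compound fluorescence or bead-linkage interference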); settings: bead-based flow cytometry, Bodipy-FL-GTP binding to GST-Cdc42; at 100 µM (top of the series) unless noted
[3] = target: GTPase HRas (Homo sapiens) (UniProt P01112); assay: Ras wt fluorescent GTP loading blockade – biochemical, wildtype, multiplex bead flow cytometry, dose response (AID 1335); settings: bead-based flow cytometry, Bodipy-GTP binding to GST-Ras; at 100 µM (top of the series) unless noted
Sequence of GTPase HRas (Homo sapiens) (P01112 whole entry, looked up): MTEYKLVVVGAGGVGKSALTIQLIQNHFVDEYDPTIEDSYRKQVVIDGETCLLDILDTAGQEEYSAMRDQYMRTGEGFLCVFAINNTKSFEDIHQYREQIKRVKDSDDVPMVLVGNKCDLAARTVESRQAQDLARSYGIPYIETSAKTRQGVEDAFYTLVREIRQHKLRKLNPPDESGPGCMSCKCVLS

[4] = system: Ras-related protein Rab-7a (dog), GTP binding; assay: blockers of fluorescent GTP binding to Rab7 – biochemical, wildtype, multiplex bead flow cytometry, dose response (AID 1336; call rule not given here)
[5] = target: Ras-related C3 botulinum toxin substrate 1 (Homo sapiens) (UniProt P63000); assay: inhibition of wildtype Rac1 nucleotide loading – biochemical, multiplex bead flow cytometry, dose response (AID 1340;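 active = dose curve with midpoint inside tested range, moderate steepness, plateau gap beyond fit error, low compound glow and bead-link interference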); settings: GST-Rac1 beads, Bodipy-FL-GTP binding; at 100 µM (top of the series) unless noted
[6] = target: GTPase HRas (Homo sapiens) (UniProt P01112); assay: blockade of GTP loading onto mutant Ras – biochemical, activated mutant, multiplex bead flow cytometry, dose response (AID 1341;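 active = dose-response curve with midpoint inside the tested range, moderate steepness, significant amplitude and little compound fluorescence or bead-attachment interference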;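 note: GST-tagged constitutively activated Ras mutant immobilized on beads and multiplexed with other GTPases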)

| Compound | outcome [1] | fluorescence, percent of control (lower = inhibition) [2] | GTP binding, percent of control [3] | outcome [4] | GTP binding signal, raw median fluorescence (lower = inhibition) (MCF (arbitrary fluorescence units)) [5] | outcome [6] |
| --- | --- | --- | --- | --- | --- | --- |
| Cc1[nH]c2ccccc2c1/C=C/C(=O)c1ccccc1 | inactive | 68.9% | 81.7% | inactive | 216 | inactive |
| COc1cc(/C=N/NC(=O)Nc2cccc3nsnc23)cc(OC)c1OC | inactive | 60.6% | 105% | inactive | 126 | inactive |
| Cc1cccc(C)c1CCOc1ncccc1C(=O)O | inactive | 80.3% | 251% | inactive | 70.2 | inactive |
| COc1ccc(-c2cc(C(F)(F)F)n3nc(C(=O)O)cc3n2)cc1OC | inactive | 30.7% | 67.7% | inactive | 140 | inactive |
| COc1ccc(OC)c(CNCc2sc(C(=O)O)cc2C)c1 | inactive | 59.9% | 81.9% | inactive | 32.8 | inactive |
| Cc1ccc(C)c(N(CC(N)=O)S(C)(=O)=O)c1 | inactive | 103% | 135% | inactive | 164 | inactive |
| NC(=O)c1cc2ccccc2o/c1=N/NC(=O)c1cccs1 | inactive | 33.4% | 69.6% | inactive | 167 | inactive |
| Cc1cc(N/N=C/c2ccc(O)cc2O)nc(-n2nc(C)cc2C)n1 | inactive | 41% | 53.3% | inactive | 141 | inactive |
| O=C(O)Cc1coc2cc3c(cc12)CCC3 | inactive | 29.9% | 79.1% | inactive | 251 | inactive |
| CCN(CC)c1ccc(/C=C(\C#N)c2nc(-c3cccs3)c(NC(C)=O)s2)cc1 | inactive | 99.5% | 114% | inactive | 0 | inactive |
| COc1ccc(/C=C2\SC(=S)N(CCCC(=O)NNC(=O)c3ccccc3O)C2=O)cc1 | inactive | 32.8% | 73.5% | inactive | 203 | inactive |
| Cc1ccc(CSc2nc3[nH]ncc3c(=O)[nH]2)cc1 | inactive | 37.4% | 80.6% | inactive | 173 | inactive |
| Cc1cc2ccccn2c1C(=O)c1ccc(Cl)c([N+](=O)[O-])c1 | inactive | 38.8% | 86.1% | inactive | 216 | inactive |
| COc1ccccc1CNCc1ccc(C(=O)O)s1 | inactive | 64.5% | 87.8% | inactive | 33.8 | inactive |
| COc1cc2[nH]c(=S)nc(NC3CCCC3)c2cc1OC | inactive | 25.9% | 56.7% | inactive | 124 | inactive |
| COc1cc(/C=N/NC(=O)c2cc3ccccc3cc2O)ccc1OCCN1CCCCC1 | inactive | 39.4% | 91.1% | inactive | 328 | inactive |
| O=C(CN1C(=O)S/C(=C/c2cccnc2)C1=O)N1CCOCC1 | inactive | 54.1% | 68.5% | inactive | 221 | inactive |
| C=CCn1c(-c2csc(-c3ccc(Cl)cc3)n2)n[nH]c1=S | inactive | 40.8% | 89.3% | inactive | 262 | inactive |
| CNC(=S)N=Nc1c(O)[nH]c2ccccc12 | inactive | 36.2% | 47% | inactive | 128 | inactive |
| Cc1nn(CCc2nn[nH]n2)c2nc(-c3ccc(C4CCCCC4)cc3)cc(C(F)(F)F)c12 | inactive | 22.1% | 79.4% | inactive | 249 | inactive |

| Compound | outcome [1] | fluorescence, percent of control (lower = inhibition) [2] | GTP binding, percent of control [3] | outcome [4] | GTP binding signal, raw median fluorescence (lower = inhibition) (MCF (arbitrary fluorescence units)) [5] | outcome [6] |
| --- | --- | --- | --- | --- | --- | --- |
| CCN1/C(=C\C=C2\C(=O)N(c3ccccc3)C(=S)N2C)Sc2ccccc21 | inactive | 35.1% | 73.9% | inactive | 189 | inactive |
| COc1cccc2c1c(C(=O)O)cn2CCOc1ccccc1C | inactive | 58.5% | 212% | inactive | 55.1 | inactive |
| Cc1nc2ccc(NC(=O)COc3ccccc3)cc2s1 | inactive | 37.6% | 89.8% | inactive | 271 | inactive |
| CCC(C)C(=O)Nc1ccc(OC)cc1OC (stereo not given) | inactive | 92.4% | 161% | inactive | 186 | inactive |
| O=[N+]([O-])c1ccc(/C=C/C2=NN(c3ccccc3)C(c3ccco3)C2)cc1 (stereo not given) | inactive | 135% | 132% | inactive | 258 | inactive |
| O=C1NC(=S)N/C1=C/c1cc([N+](=O)[O-])ccc1O | inactive | 60.7% | 157% [at 33.3 µM] | inactive | 185 [at 33.3 µM] | inactive |
| COC(=O)c1ccc(COc2ccccc2/C=N/Nc2cccc(C(=O)O)c2)cc1 | inactive | 52.1% | 100% | inactive | 274 | inactive |
| CCCOC(=O)NC1CCS(=O)(=O)C1 (stereo not given) | inactive | 99.8% | 159% | inactive | 198 | inactive |
| O=C(O)C1C2C=CC(C2)C1C(=O)N1CCOCC1 (stereo not given) | inactive | 53.2% | 66.4% | inactive | 216 | inactive |
| Cc1nnc(OC(C)C)c2nn(-c3ccccc3F)c(C)c12 | inactive | 55.1% | 69.3% | inactive | 0 | inactive |
| O=C(N/N=C(\c1ccccc1)c1ccccn1)c1cccc([N+](=O)[O-])c1 | inactive | 31.4% | 68.7% | inactive | 143 | inactive |
| COc1cccc(/C=C2\SC(=S)N(NC(=O)c3ccncc3)C2=O)c1 | inactive | 26.6% | 63.7% | inactive | 116 | inactive |
| O=S1(=O)N=C(N(CCO)/N=C/c2ccncc2)c2ccccc21 | inactive | 24.1% | 52.3% | inactive | 114 | inactive |
| CCOc1cc(/C=C2/NC(=O)NC2=O)cc([N+](=O)[O-])c1O | inactive | 28.3% | 64.7% | inactive | 146 | inactive |
| Cc1cc(C)cc(Nc2cc(C(=O)O)c3ccccc3n2)c1 | inactive | 58.9% | 80.4% | inactive | 30.7 | inactive |
| COc1ccc(-c2c3c(nc4sc5c(=O)[nH]c(C)nc5c24)CCC3)cc1 | inactive | 38.2% | 49.1% | inactive | 153 | inactive |
| COc1ccc(NC(=S)N(CCN(C)C)C(C)c2ccco2)cc1Cl (stereo not given) | inactive | 49.2% | 60.4% | inactive | 210 | inactive |
| CCC(=O)c1ccc(OCC(=O)O)c(OC)c1 | inactive | 46.1% | 121% | inactive | 64.7 | inactive |
| Oc1c(C(c2ccccn2)N2CCOCC2)ccc2cccnc12 (stereo not given) | inactive | 55.1% | 70.9% | inactive | 0 | inactive |
| O=C(O)c1cccc(NCc2ccccc2)c1 | inactive | 65.9% | 86.9% | inactive | 38.8 | inactive |

| Compound | outcome [1] | fluorescence, percent of control (lower = inhibition) [2] | GTP binding, percent of control [3] | outcome [4] | GTP binding signal, raw median fluorescence (lower = inhibition) (MCF (arbitrary fluorescence units)) [5] | outcome [6] |
| --- | --- | --- | --- | --- | --- | --- |
| Cc1ccc(CN2CC34C=CC(C)(O3)C(C(=O)O)C4C2=O)cc1 (stereo not given) | inactive | 60.3% | 87.8% | inactive | 33.4 | inactive |
| COc1ccc2cc(C)c3nnc(SCc4cccnc4)n3c2c1 | inactive | 32.1% | 76.7% | inactive | 221 | inactive |
| CCNC(=S)N(Cc1cccs1)Cc1cc2cc(OCC)ccc2[nH]c1=O | inactive | 45% | 66% | inactive | 0 | inactive |
| CC(C)C(=O)N1CCN(c2ccccc2NC(=O)c2cccc(Cl)c2)CC1 | inactive | 34.8% | 82.2% | inactive | 269 | inactive |
| COc1cc(/C=C2\SC(=Nc3ccc(O)cc3)NC2=O)cc(OC)c1O | inactive | 36.9% | 79.8% | inactive | 267 | inactive |
| COc1ccc(-c2csc(NC(=O)Cc3cccc4ccccc34)c2C(=O)O)cc1 | inactive | 27.2% | 66.7% | inactive | 187 | inactive |
| COc1ccc(NC(=O)CSc2ccc3nnc(-c4cccnc4)n3n2)c(OC)c1 | inactive | 37.4% | 72.3% | inactive | 165 | inactive |
| O=C(Cn1cnc2cc([N+](=O)[O-])ccc2c1=O)NCCc1ccc(F)cc1 | inactive | 35.9% | 80.9% | inactive | 182 | inactive |
| COc1ccc(CCNC(=O)C2CCCN2C(=O)NC2CCCCC2)cc1OC (stereo not given) | inactive | 50.7% | 180% | inactive | 184 | inactive |
| O=C(O)c1ccc(CNCc2cccc(Br)c2)s1 | inactive | 62.4% | 89.5% | inactive | 33.7 | inactive |
| CCCCOc1cccc(C#CC(=O)c2ccc([N+](=O)[O-])cc2)c1 | inactive | 59.2% | 182% | inactive | 128 | inactive |
| O=C(O)/C=C/c1cn(Cc2ccccc2)nc1-c1ccccc1 | inactive | 101% | 72.4% | inactive | 175 | inactive |
| CCOC(=O)c1c(-c2ccccc2)csc1NC(=O)/C(C#N)=C/c1ccc(O)c(OC)c1 | inactive | 79.7% | 85% | inactive | 233 | inactive |
| COCCNC(=S)Nc1cc(OC)c(OC)cc1C#N | inactive | 40.8% | 74.7% | inactive | 144 | inactive |
| O=C(C[n+]1cccc2ccccc21)c1ccc(NC(=O)c2ccccc2)cc1 | inactive | 75.8% | 123% | inactive | 332 | inactive |
| CCOC(=O)Cn1nnnc1C(CC)N(Cc1ccccc1)Cc1cc2cc(C)ccc2[nH]c1=O (stereo not given) | inactive | 83.7% | 155% | inactive | 182 | inactive |
| Cc1no[n+]([O-])c1COc1cccc(/C=C2\N=C(c3ccccc3)OC2=O)c1 | inactive | 46.6% | 60.8% | inactive | 184 | inactive |
| O=C(N/N=C/c1c(O)n(Cc2ccccc2)c(=O)c2ccccc12)c1cccnc1 | inactive | 18.5% | 75.7% | inactive | 87 | inactive |
| O=C(c1n[nH]c(=O)c2ccccc12)N1CCN(C2c3ccccc3-c3ccccc32)CC1 | inactive | 87% | 156% | inactive | 175 | inactive |
| COc1cccc(NC(=O)CSc2nc3c([nH]c4ccccc43)c(=O)n2C)c1 | inactive | 42.8% | 92.1% | inactive | 293 | inactive |
